Assay outcomes as filed in PubChem.
The list is not random: actives were taken first. Their share in the collection is about 5.3%.
Marburg entry inh – qHTS for inhibitors of binding or entry into cells for Marburg Virus; Potency, µM (highest dose often 37.8 µM), inactives show at the top dose activity change, negative = inhibition, most hits filed as inhibitors; Marburg virus pseudotyped entry inhibition, cell reporter; 300,000 compounds, 1.8% hits; calls by dose curve; tested in HEK293 cells
Lassa entry inh – qHTS for Inhibitors of binding or entry into cells for Lassa Virus; Lassa virus pseudotype entry inhibition, cell reporter; Potency, µM (highest dose often 37.9 µM), without a hit: at the highest dose activity change, negative = inhibition, most hits filed as inhibitors; 300,000 compounds, 1.2% hits; AID 540256, 2011; calls by dose curve; tested in HEK293 cells; note: nearly all actives have a fitted effect of over 50% in size
VACV Venus inh – qHTS for Stage-Specific Inhibitors of Vaccinia Orthopoxvirus: Venus Reporter Primary qHTS | Vaccinia virus Venus reporter expression, fluorescence | Potency, µM (top dose mostly 36.5 µM), for the others: top-dose activity change, negative = inhibition, usual class: inhibitors | 330,000 compounds, 0.46% hits; calls by dose curve; tested in A549 cells; note: nearly all actives have a fitted effect of over 30% in size
VACV mCherry inh – qHTS for Stage-Specific Inhibitors of Vaccinia Orthopoxvirus: mCherry Reporter Primary qHTS; 310,000 compounds, 0.63% hits; AID 720579, 2013; Potency, µM (titrated, usually from 36.5 µM), for inactives: top-dose activity change, negative = inhibition, most hits filed as inhibitors; Vaccinia virus mCherry reporter infection, fluorescence; calls by dose curve; tested in A549 cells; note: nearly all actives have a fitted effect of over 35% in size
FMDV antiviral – High Throughput Screening for Foot and Mouth Disease Virus Antivirals | 410,000 compounds, 1.2% hits | FMDV antiviral cell-based qHTS | Potency, µM (highest dose often 57.9 µM), without a hit: at the highest dose activity change, negative = inhibition, hits mostly inhibitors; calls by dose curve; tested in HEK293T cells; note: read-out not given here; nearly all actives have a fitted effect of over 45% in size
HCV inhibitor – qHTS Assay for Inhibitors of Hepatitis C Virus (HCV); Huh7.5.1 HCVcc-Cre infection, luciferase reporter, 44 h; Potency, µM (doses to about 41.8 µM), for the others: top-dose activity change, negative = inhibition, usual class: inhibitors; 340,000 compounds, 3.4% hits; AID 651820, 2012; active = well fitted inhibition curve with a large enough effect; inconclusive = small, poorly fitted or top-dose-only effect, or another doubt; inactive = no such curve, though single readings can be large or run the other way
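Reporter virus HCVcc-Cre (~0.5 moi) infects cells exposed to compound; seeding density 1,000 cells/well with 4 h settling beforehand. Luminescence, 15 sec read, taken 44 h post-infection following a 15 min RT substrate incubation.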
An asterisk follows results filed as active; i = inactive; ? = inconclusive; / = no result given; [ ] = dose if it differs, or a comment. % is set by controls: 0 for no effect and ±100 for the full control effect; potency is the fitted concentration of half-maximal effect.

SMILES	Marburg entry inh	Lassa entry inh	VACV Venus inh	VACV mCherry inh	FMDV antiviral	HCV inhibitor
CCN1CCCC1CNC(=O)c1cnn(-c2nccc(-c3cc4ccccc4o3)n2)c1C (stereo not given)	/	/	-10.1%	-6.3%	3.8%	/
Cc1cc(/C=C/c2ccc3cc(N(C)C)ccc3[n+]2C)c(C)n1-c1ccccc1	/	/	i	109.5%	14.1µM*	/
CCS(=O)(=O)CCSc1nc(C)cc(C)c1C#N	-28.3%	?	-11.4%	-13.0%	/	14.9%
Cc1cc(NC(=O)C2CCCN(S(=O)(=O)c3cccc4nonc34)C2)ccc1Br (stereo not given)	?	20.0%[46.1 µM]	-17.8%[7.34 µM]	-16.3%[7.34 µM]	-21.6%	/
CNc1ccc(C=O)cc1Cl	/	/	-5.9%	-8.7%	/	/
COc1ccc(C(=O)N/C(=C\c2ccc(Cl)cc2)C(=O)NCCN2CCOCC2)cc1	/	/	-8.2%	i	0.9%	/
O=C([C@@H]1C[C@@H](Sc2nc3ccccc3[nH]2)CN1CC1CCCCC1)N1CCOCC1	/	/	-7.3%	-6.6%	12.3%	/
Cc1noc(C)c1C(=O)OCC(=O)c1cc(C)n(Cc2ccccc2Cl)c1C	?	?	/	/	-3.1%	11.2µM*
CN(C)c1ccc(/C=C/c2ccc3c4ccccc4ccc3[n+]2-c2ccccc2)cc1	?	11.2µM*	i	i	12.6µM*	1µM*
CC1=NN(Cc2ccccc2)C(=O)C1C(c1ccccc1)C(C#N)C#N (stereo not given)	?	-18.8%	/	/	-6.9%	18.9%
Cc1cc(C)c(S(=O)(=O)NCCc2cc3c(C)ccc(C)c3[nH]c2=O)c(C)c1	4.8%[46.1 µM]	18.6%[46.1 µM]	-1.5%	0.7%	6.0%	/
COc1ccc(N2CCN(CC(O)COC(c3ccc(F)cc3)c3ccc(F)cc3)CC2)cc1 (stereo not given)	/	/	/	/	-19.3%	?
CCCN1C(=O)C2=NC(C3CCCC3)=NC2N(CCC)C1=O (stereo not given)	14.4%	/	/	/	/	/
Cc1c(C(=O)c2ccc(Cl)cc2Cl)cnc2cc3c(cc12)OCO3	?	?	/	/	?	10µM*
CC(OC(=O)CCc1cc(C(C)(C)C)c(O)c(C(C)(C)C)c1)C(=O)NC1CC1 (stereo not given)	?	?	-18.2%	12.6µM*	13.3%	?
COc1ccc(C)cc1Nc1n[n+](-c2ccccc2)c(-c2ccc(OC)c(OC)c2OC)s1	/	/	-9.5%	?	?	9.9%[8.37 µM]
O=C(NCC(c1cccs1)N1CCOCC1)c1cc(-c2ccc(F)cc2)nc2ccccc12 (stereo not given)	?	/	-23.2%	-9.8%	-18.0%	7.08µM*
N#C/C(=C\c1ccc(-c2ccc([N+](=O)[O-])cc2)o1)C(=O)Nc1nc(-c2cccs2)cs1	/	/	/	/	0.0%	10µM*
COc1cc(OC)c(NC(=O)CSc2nc3ccncc3[nH]2)cc1Cl	?	-6.1%[46.1 µM]	?	-5.6%	?	/
CCCCN(CCCC)c1ccc(/C=C/c2ccnc3ccccc23)cc1	/	/	32.1%	i	/	/
C(=N\Nc1nc(-c2ccccc2)cs1)/c1ccco1	?	?	-11.1%	-25.2%	-19.9%	?
O=C(Nc1ccc2c(c1)OCO2)c1ccc(Cl)cc1Cl	6.31µM*	?	-19.2%	-14.1%	-7.8%	-22.1%
COc1cc(Cl)c(C)cc1NC(=O)c1cc2c(s1)-c1c(C)cccc1OC2	-8.7%[46.1 µM]	/	-28.5%	-20.6%	0.0%	/
CCN(CC)CCNC(=O)c1ccc(NC(=O)c2ccc3c(c2)CCC3)cc1	/	/	/	/	5.2%	11.2µM*
Cc1ccc2cccc(NC(=O)c3ccc(Br)o3)c2n1	-7.6%	?	/	/	0.3%	10µM*
SMILES	Marburg entry inh	Lassa entry inh	VACV Venus inh	VACV mCherry inh	FMDV antiviral	HCV inhibitor
Fc1ccc(-[n+]2nc(Nc3ccccc3)sc2-c2c(Cl)cccc2Cl)cc1	/	/	?	?	?	10µM*
CCCCCc1cc(=O)oc2c(C(CCN3CCCCC3)c3cc(OC)c(OC)c(OC)c3)c(OC)cc(OC)c12 (stereo not given)	/	/	15.8µM*	?	?	?
Cc1ccc(O)c(C(=O)c2cc(C(=O)NCCC(C)C)c(=O)n(CCC(C)C)c2)c1	?	-0.2%[46.1 µM]	-10.7%	i	-8.8%	10µM*
CC1Oc2cc3c(-c4c(O)cc(O)c5c(O)c6c(cc45)OC(C)C(C)C6=O)c(O)cc(O)c3c(O)c2C(=O)C1C (stereo not given)	/	/	3.98µM*	?	?	?
Cc1ccc(S(=O)(=O)CCSc2nc(C)cc(C)c2C#N)cc1	?	?	10µM*	10µM*	/	?
Clc1ccc(Nc2nc(NCc3ccco3)nc3nccnc23)cc1	/	/	-13.4%	-2.9%	/	/
Cc1cccc(CCn2c(=O)c3ccccc3n(Cc3ccccc3C)c2=O)c1	7.1%[46.1 µM]	?	-2.8%	-9.4%	?	/
Cc1nc(SCC(=O)NCc2ccccc2)c2c(=O)n(C)c(=O)n(C)c2n1	/	/	2.9%	5.2%	31.6µM*	3.7%
CC(Oc1cccc(Cl)c1)C(=O)Nc1ccc(S(=O)(=O)N(C)C2CCN(C)CC2)cc1 (stereo not given)	?	1.7%	?	11.2µM*	-24.5%	?
CCc1cccc(C)c1NC(=O)CN1CCN(S(=O)(=O)c2ccc(C(C)(C)C)cc2)CC1	-23.7%[46.1 µM]	-2.7%	-19.7%	?	-23.8%	2µM*
O=C(c1ccc2c3c(cccc13)CC2)C1CCCN(Cc2cccnc2)C1 (stereo not given)	-22.1%[46.1 µM]	10.1%	-5.8%	-3.8%	0.0%	22.4µM*
COc1cc(C)c(CN2C[C@H](Sc3ccccn3)C[C@H]2C(=O)N(C)C)cc1C	/	/	-9.6%	-0.1%	4.4%	/
Cc1ccc(C(C(=O)NCC2CCCO2)N(C(=O)c2snc(C(N)=O)c2N)c2ccc3c(c2)OCCO3)cc1 (stereo not given)	?	6.31µM*	-10.1%	-4.0%	-2.3%	?
COc1cc(C(CCN2CCCC2)c2c(OC)cc(OC)c3ccc(=O)oc23)cc(OC)c1OC (stereo not given)	/	/	-11.2%	25.9%	-5.6%	2µM*
COc1ccc(OCC(=O)Nc2cc(S(=O)(=O)N3CCCC3)ccc2Cl)cc1	-8.7%	-14.3%	-13.1%	-14.7%	0.0%	-1.0%
Cc1cccc(NC(=O)Cn2c(=O)n(Cc3ccc4c(c3)OCO4)c(=O)c3ccccc32)c1	5.7%[46.1 µM]	-2.3%[46.1 µM]	-7.8%	-18.2%	-16.0%	/
CCCC(c1nnnn1Cc1ccc(OC)cc1)N1CCN(c2ccccc2OC)CC1 (stereo not given)	?	?	-28.6%	/	35.5µM*	?
